# Screening data deposited in PubChem BioAssay by National Center for Advancing Translational Sciences (NCATS).
# This is a sample that favours compounds with a hit; in the whole collection about 6.6% have one here.
# HT1080 IDH1KD tx: qHTS for induction of synthetic lethality in tumor cells producing 2HG: qHTS for the HT-1080-IDH1KD cell line | HT-1080 IDH1 knockdown viability, ATP luminescence, 48 h | Potency, µM (titrated, usually from 46.1 µM), for the others: at the top dose activity, negative = toxicity, hits mostly cytotoxic | actives 2% (n = 360,000) | AID 686971, 2013;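 further: 0% = DMSO wells and -100% = cell-free medium wells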
#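 Luminescent ATP read-out (CellTiter-Glo, 10 min at room temperature) after 48 h compound exposure at 37 °C gave viability of IDH1-knockdown HT-1080 cells. Activity was normalised to DMSO and cell-free wells, then fitted as concentration-response curves.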
# KB-3-1 tox: qHTS assay for MDR1-selective chemotherapeutics: Primary screen using the parental adenocarcinoma cell KB-3-1. KB-3-1 viability, CellTiter-Glo ATP luminescence, 72 h. Potency, µM (series often up to 46.1 µM), hits mostly cytotoxic. actives 1.4% (n = 400,000); further: on the % scale 0 is the no-effect control and ±100 the full control effect; nearly all actives have a fitted effect of over 60% in size
#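 Cytotoxicity measured as CellTiter-Glo luminescence after 72 h at 37 C. Compound titrations were pinned onto drug-naive KB-3-1 parental adenocarcinoma cells grown in DMEM with 10% FBS, and normalized data fitted to concentration-response curves.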
# KB-V1 cytotox: qHTS assay for MDR1-selective chemotherapeutics: Primary screen using the drug-selected MDR subline cells KB-V1. Potency, µM (titrated, usually from 46.1 µM), hits mostly cytotoxic. KB-V1 MDR cells viability, CellTiter-Glo, 72 h. actives 3.4% (n = 400,000); further: on the % scale 0 is the no-effect control and ±100 the full control effect; nearly all actives have a fitted effect of over 60% in size
#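 Compound-treated KB-V1 multidrug-resistant cells, 72 h, 37 degrees C; viability by CellTiter-Glo. Fitted qHTS curves give the values.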
# HepG2 tox: qHTS for Inhibitors of TGF-b: Cytotox Counterscreen | AID 588856, 2011 | actives 0.76% (n = 410,000) | Potency, µM (series often up to 46.1 µM), inactives show at the top dose activity change, negative = cytotoxicity, hits mostly cytotoxic | HepG2 CAGA-GFP viability, ATP luminescence, 18 h
#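 CellTiter-Glo luminescence gave cytotoxicity after 18 hours at 37 degrees C. The cells were HepG2 CAGA-GFP in 1% FBS DMEM, stimulated with 500 pg/mL TGF-beta after compound addition. %Activity was normalised to no-cell wells (complete cell-killing) and DMSO (no toxicity), and curves were fitted and classified.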
# TGFb SMAD3 inh: qHTS for Inhibitors of TGF-b. Potency, µM (series often up to 46.1 µM), for inactives: at the highest dose activity, negative = inhibition, hits mostly inhibitors. AID 588855, 2011. HepG2 CAGA-GFP TGF-b/SMAD3 reporter, GFP fluorescence, 18 h; TGF-beta stimulated, 500 pg/mL final. actives 1.2% (n = 410,000); further: on the % scale 0 is the no-effect control and ±100 the full control effect; nearly all actives have a fitted effect of over 65% in size
#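 Inhibition of TGF-beta-driven CAGA-GFP reporter expression in HEPG2 cells is measured by cellular GFP fluorescence after 18 h stimulation with 500 pg/mL recombinant TGF-beta in 1% FBS medium at 37 degrees C.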
# HT1080NT lethal: qHTS for induction of synthetic lethality in tumor cells producing 2HG: qHTS for the HT-1080-NT fibrosarcoma cell line | HT-1080-NT fibrosarcoma viability, CellTiter-Glo ATP luminescence, 48 h | Potency, µM (top dose mostly 46.1 µM), for inactives: at the highest dose activity, negative = less viability, hits mostly cytotoxic | actives 1.6% (n = 360,000) | AID 686970, 2013;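 further: NT is the 2HG producing partner of a matched IDH1 knockdown line; 0% = DMSO-treated cells and -100% = media-only wells without cells; nearly all actives have a fitted effect of over 55% in size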
#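 HT-1080-NT; 750 cells/well; 5% FBS RPMI; 48 h compound, 37 degrees C; CellTiter-Glo luminescence; curve fitting and curve-class assignment.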
# The depositor's hits bear a star; i = inactive; ? = inconclusive; . = no result shown. The call rests on the fitted dose curve; in most records, active means well fitted curve in the direction sought with a large enough effect; inconclusive means small, poorly fitted or top-dose-only effect, or another doubt; inactive means no such curve, though single readings can be large; an effect the other way counts as inactive or inconclusive. Potency means the concentration at half of the fitted maximal effect.
SMILES,HT1080 IDH1KD tx,KB-3-1 tox,KB-V1 cytotox,HepG2 tox,TGFb SMAD3 inh,HT1080NT lethal
CN(C)c1cccc(-c2nnc(SCCCC#N)o2)c1,3%,i,21µM*,-3%,-15%,12%
CCCCC[C@@H](C)N1C[C@H](COCc2ccccc2)Oc2cc(N3CC[C@@H](N(C)C)C3)ccc2S1(=O)=O,10µM*,?,16µM*,.,.,12µM*
O=C(NCCCN1CCOCC1)C(=O)N/N=C/c1c2ccccc2cc2ccccc12,?,5.8µM*,10µM*,-56%,111%,?
CCOC(=O)c1c(C)[nH]c(C(=O)COC(=O)CNS(=O)(=O)c2ccc(C)cc2)c1C,0%,i,4.6µM*,2%,12%,-2%
CC(=O)N1CCc2c(sc3c2c(=O)n(-c2ccc(C)cc2)c(=O)n3Cc2ccccc2C)C1,.,i,i,-15%,-17%,.
CCc1ccccc1NC(=O)CSc1nnc(-c2ccc(OC)cc2)s1,.,i,i,-17%,?,.
O=C(Cc1ccc(-n2cccc2)cc1)NCc1ccccc1Cl,8.2µM*,?,i,-9%,-32%,8.2µM*
Cc1nc(-c2ccc(C)c(S(=O)(=O)N3CCC(C(=O)NCc4ccc(F)cc4)CC3)c2)no1,.,i,i,-20%,-3%,.
O=C(C[N+]12CN3CN(CN(C3)C1)C2)c1ccc(I)cc1,.,i,i,-38%,-25%,.
O=C(CSc1nc(-c2ccccc2)[nH]c1-c1ccccc1)Nc1ccc2c(c1)OCO2,.,?,i,-47%,11µM*,.
COc1ccc(S(=O)(=O)N2CCCCC2)cc1NC(=O)Cc1ccsc1,0%,.,.,-26%,5%,1%
Cc1ccc(S(=O)(=O)N2[C@@H](c3ccccc3)C(C(=O)O)=CC[C@H]2c2ccc(C(C)C)cc2)cc1,0%,i,?,-31%,16µM*,-9%
COc1ccc(Cl)c(-c2cc(C(=O)Nc3ccc(C)c(NS(C)(=O)=O)c3)[nH]n2)c1,?,i,i,-27%,23%,-15%
COC(=O)c1cc2oc3ccccc3c2n1Cc1c(F)cccc1Cl,.,.,.,4%,.,.
COc1cc(-c2nc(C(N)=O)c3c(n2)n(-c2cccc(C)c2)c(=O)n3C)cc(OC)c1OC,.,i,i,-8%,2%,.
Cc1cc(O)cc2c1C1CCC3(C)C(O)CCC3C1C=C2 (centres undefined),18µM*,?,?,2%,39%,?
COc1ccc2[nH]c(=O)c(CNc3cccc(C)c3)cc2c1,-13%,?,5.8µM*,-2%,-9%,1%
Nc1cc2c3c(cccc3c1)C(=O)N(CCN1CCCC1)C2=O,?,?,23µM*,-15%,?,21µM*
O=C(CCC1CCCN(C(=O)c2ccccc2Cl)C1)N1CCN(c2ccccn2)CC1 (centres undefined),-18%,?,15µM*,0%,3%,-9%
CCN(CC)C(=O)C1=C(C)N(Cc2ccc(C(C)(C)C)cc2)C(=O)C(CC(=O)NCCCCc2ccccc2)C1 (centres undefined),?,?,?,-58%,14µM*,?
O=C(COc1ccccc1-c1ccccc1)N/N=C/c1cccc2ccccc12,1µM*,1.3µM*,0.92µM*,-13%,?,1.3µM*
Fc1ccc(Nc2nc3nonc3nc2Nc2cccc(C(F)(F)F)c2)cc1,.,.,.,-109%,0.71µM*,.
